Assay results reported in PubChem BioAssay (Tox21).
Records with an inconclusive call do not appear. Calls of active or inactive are those of the source. Calls follow the shape of the dose curve; as a rule, active = well fitted cell-killing curve with a large enough effect in the repeat runs; inconclusive = weak or mixed curves, or effect the other way; inactive = flat fitted curve, though single readings scatter.

Experiment: qHTS assay to identify small molecule agonists of the androgen receptor (AR) signaling pathway in the presence of an antagonist - cell viability counter screen (AID 1259379);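 also: MDA-kb2 human breast cancer cells carrying an MMTV luciferase reporter; nearly all actives have a fitted effect of over 25% in size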
Details: MDA-kb2 viability, CellTiter-Fluor, 16 h; series mostly up to 92.4 µM; activity change, negative = cytotoxicity: at the top concentration
Summary of the method: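 Cells: MDA-kb2 (MMTV-luc, AR and GR elements), 3,000/well, 5 hr settle. Added: nilutamide 3.0uM final, then compounds (15 conc.). Incubation: 16 hr, 37C, no CO2. Read-out: CellTiter-Fluor, 1 hr, fluorescence.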
% is scaled to controls: 0 for no effect and ±100 for the full control effect.

Row | Structure (SMILES) | activity change, negative = cytotoxicity
1 | CCOc1ccccc1O | -45.8% (inactive)
2 | C=CC(C)CCC=C(C)C (stereo not given) | -1.17% (inactive)
3 | O=C(c1ccc(Cl)cc1)c1ccc(Cl)cc1 | 2.72% (inactive)
4 | OCCc1ccncc1 | 0.207% (inactive)
5 | CC(C)=CCC/C(C)=C/C=N/O | -1.49% (inactive)
6 | O=c1c2ccccc2oc2ccccc12 | -0.725% (inactive)
7 | CCCCCCCCC(=O)OCC(C)OC(=O)CCCCCCCC (stereo not given) | 5.63% (inactive)
8 | Cc1c(-c2cccnc2)c2ccccc2n1CCCCC(=O)O | 3.71% (inactive)
9 | O=C(O)c1ccccc1[N+](=O)[O-] | -0.0823% (inactive)
10 | Sc1nc(S)nc(S)n1 | -1.18% [at 42.5 µM] (inactive)
11 | O=C(Nc1ccccc1)c1cc([N+](=O)[O-])ccc1Cl | -2.71% (inactive)
12 | CCC(C)CCCC(C)(C)O (stereo not given) | -0.4% (inactive)
13 | CC(C)(C(=O)O)c1ccc(C(O)CCCN2CCC(C(O)(c3ccccc3)c3ccccc3)CC2)cc1 (stereo not given) | -0.341% [at 42.5 µM] (inactive)
14 | CCCC(=O)OCc1ccccc1 | 0.374% (inactive)
15 | NC(=O)c1ccccc1C(N)=O | 8.26% (inactive)
16 | COc1ccc(CN(CCN(C)C)c2ncccn2)cc1 | 2.61% [at 42.5 µM] (inactive)
17 | CCCc1ccc(OC)cc1 | -1.56% (inactive)
18 | Cc1nc(C)c(C)nc1C | -4.06% (inactive)
19 | CC(CCl)OC(C)CCl (stereo not given) | -1.06% (inactive)
20 | O=C(O)c1ccccc1-n1cc(C(=O)O)c(=O)c2cc(Nc3c(F)cc(F)cc3Cl)c(Cl)cc21 | 0.0172% (inactive)

Row | Structure (SMILES) | activity change, negative = cytotoxicity
21 | CCCCCCCCCCCCCCCCC(=O)O | -0.0338% [at 42.5 µM] (inactive)
22 | CCCC1CCCC(=O)O1 (stereo not given) | 4.39% (inactive)
23 | N#C[C@@H]1CC(F)(F)CN1C(=O)CNC1CC2CCC(C1)N2c1ncccn1 (stereo not given in full) | -0.804% (inactive)
24 | CC(=O)Nc1ccn(C2COC(COC(=O)c3ccccc3)O2)c(=O)n1 (stereo not given) | 2.2% [at 42.5 µM] (inactive)
25 | CC1(C)CC(O)CC(C)(C)N1[O] | -3.82% (inactive)
26 | O=C(Nc1ccc2c(c1)Cc1ccccc1-2)C(F)(F)F | -4.91% (inactive)
27 | CCCCCCCCS | 0.787% (inactive)
28 | CC/C=C/CCO | -1.15% (inactive)
29 | CC/C=C\CCO | 3.92% (inactive)
30 | CC(C)Cc1nccs1 | -1.11% (inactive)
31 | O=C1CCCN1CCO | -8.05% (inactive)
32 | C=CCCC | 1.1% (inactive)
33 | CCCCCO | 1.22% (inactive)
34 | S=c1[nH][nH]c(=S)s1 | -0.102% (inactive)
35 | C1CCN(CN2CCCCC2)CC1 | -0.854% (inactive)
36 | c1ccc(CN(Cc2ccccc2)Cc2ccccc2)cc1 | 1.12% (inactive)
37 | CC(C)(C)NCC(O)COc1ccc(NC(=O)NC2CCCCC2)cc1 (stereo not given) | -7.44% [at 42.5 µM] (inactive)
38 | CC(=O)c1ccc(Cl)c(Cl)c1Cl | -1.12% (inactive)
39 | COc1ccc(/C=C/S(=O)(=O)NC(=O)c2ccc(C)cc2Cl)cc1 | -4.94% (inactive)

Experiment: qHTS assay to identify small molecule agonists of the estrogen receptor beta (ER-beta) signaling pathway - cell viability counter screen (AID 1259380); also: nearly all actives have a fitted effect of over 30% in size; also: potency is read from the fitted curve at half-maximal effect
Details: ER-beta-bla HEK293T viability, CellTiter-Glo luminescence, 16 h; series mostly up to 92.4 µM; activity change, negative = cytotoxicity: at the top concentration
Summary of the method: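 HEK293T ER-beta-UAS-bla; 2% CS-FBS; 6 hr pre-plate, 16 hr cpd at 37C/5% CO2; LiveBLAzer read first, then CellTiter-Glo 30 min RT, luminescence.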

Row | Structure (SMILES) | activity change, negative = cytotoxicity | Potency
40 | CCOc1ccccc1O | 11.1% (inactive) | 
41 | C=CC(C)CCC=C(C)C (stereo not given) | 6.92% (inactive) | 
42 | O=C(c1ccc(Cl)cc1)c1ccc(Cl)cc1 | 9.53% (inactive) | 
43 | OCCc1ccncc1 | 2.75% (inactive) | 
44 | CC(C)=CCC/C(C)=C/C=N/O | -12.5% (inactive) | 
45 | O=c1c2ccccc2oc2ccccc12 | -3.23% (inactive) | 
46 | CCCCCCCCC(=O)OCC(C)OC(=O)CCCCCCCC (stereo not given) | 0.443% (inactive) | 
47 | Cc1c(-c2cccnc2)c2ccccc2n1CCCCC(=O)O | -0.124% (inactive) | 
48 | O=C(O)c1ccccc1[N+](=O)[O-] | 5.15% (inactive) | 
49 | Sc1nc(S)nc(S)n1 | 1.55% [at 42.5 µM] (inactive) | 
50 | O=C(Nc1ccccc1)c1cc([N+](=O)[O-])ccc1Cl | 1.29% (inactive) | 
51 | CCC(C)CCCC(C)(C)O (stereo not given) | 3.94% (inactive) | 
52 | CC(C)(C(=O)O)c1ccc(C(O)CCCN2CCC(C(O)(c3ccccc3)c3ccccc3)CC2)cc1 (stereo not given) | -3.58% [at 42.5 µM] (inactive) | 
53 | CCCC(=O)OCc1ccccc1 | 11.3% (inactive) | 
54 | NC(=O)c1ccccc1C(N)=O |  | 61.4 µM (active)
55 | COc1ccc(CN(CCN(C)C)c2ncccn2)cc1 | 1.23% [at 42.5 µM] (inactive) | 
